Screening data: PubChem, National Center for Advancing Translational Sciences (NCATS)
AMA1 RON2 block: disrupts binding of P. falciparum AMA1 to RON2. AlphaScreen AMA1-biotinylated RON2 peptide binding. Potency, µM (top dose mostly 58.2 µM), usual class: inhibitors. 360,000 tested, 0.2% active. AID 720542; also: nearly all actives have a fitted effect of over 45% in size
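AMA1 (3D7) with his tag at 25 nM final met compounds first, then biotinylated RON2 peptide at 25 nM; detection used donor plus acceptor beads, 10 µg/mL apiece, read by AlphaScreen after 30 min at room temperature.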
Shiga toxin inh: blocks Shiga toxin action in Vero cells; Vero cells, Shiga toxin protein synthesis inhibition reporter; inhibition, % at 38.7 µM; 290,000 tested, 9.2% active; in the data active = inhibition mostly above about 28%, no sharp cut-off; inactive = mostly below about 43%
Pf growth 48h: P. falciparum growth inhibition at 48 hours (one generation) | P. falciparum luciferase growth in erythrocytes, 48 h | Potency, µM (highest dose often 28.7 µM), most hits filed as inhibitors | 310,000 tested, 5.9% active
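Erythrocytes infected with P. falciparum carrying an integrated firefly luciferase reporter (2% hematocrit, 0.1% parasitemia final) were exposed to compounds in RPMI 1640 with 0.5% Albumax at 37 C, 5% CO2. Growth inhibition was scored as reduced luminescence.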
CHX counter: counter-screen for Shiga toxin inhibitors: cycloheximide protein synthesis inhibition | max response, % | cell reporter, cycloheximide protein synthesis inhibition counterscreen | 300,000 tested, 12% active; in the data active = max response mostly above about 13%, no sharp cut-off; inactive = mostly below about 14%; also: read at 38.3 µM for the half of the compounds with a filed dose
HCV inhibitor: blocks hepatitis C virus; Huh7.5.1 HCVcc-Cre infection, luciferase reporter, 44 h; Potency, µM (top dose mostly 41.8 µM), usual class: inhibitors; 340,000 tested, 3.4% active
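1,000 cells/well; 4 h culture; + compound; + HCVcc-Cre (~0.5 moi); 44 h; luciferase substrate, RT 15 min; read 15 sec.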
Pf growth 96h: P. falciparum growth inhibition at 96 hours; 320,000 tested, 6.9% active; Potency, µM (top dose mostly 28.7 µM), actives largely listed as inhibitors; AID 504834; P. falciparum luciferase reporter growth, 96 h
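Infected RBCs, 2% Hct / 0.05% parasitemia final; luciferase-reporter P. falciparum; cpd 96 h, 37 C, 5% CO2; luciferase detection reagent; luminescence.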
Hits are given with their value; . = inactive; ? = inconclusive; / = not tested or not shown; [ ] = dose if it differs, or a comment. Rows were chosen to be rich in hits. Some 21% of all compounds tested hit in one or more screens of this group. Unless noted, calls follow the shape of the dose curve; as a rule, active = well fitted curve in the direction sought with a large enough effect; inconclusive = small, poorly fitted or top-dose-only effect, or another doubt; inactive = no such curve, though single readings can be large; an effect the other way counts as inactive or inconclusive.

SMILES	AMA1 RON2 block	Shiga toxin inh	Pf growth 48h	CHX counter	HCV inhibitor	Pf growth 96h
CCn1c(=O)c2c(nc(SCC(=O)Nc3ccccc3)n2C)n(C)c1=O	.	.	.	.	.	.
Cc1csc(NC(=O)CSc2nnc(-c3ccco3)n2C)n1	.	.	?	.	.	.[5.75 µM]
CCn1cc(C(=O)NCCCN(C)c2ccccc2)c(=O)c2cc(S(=O)(=O)N(C)C)ccc21	.	.	?	.	.	15µM
Cc1ccc2c(c1)N(S(=O)(=O)c1ccc3c(c1)NC(=O)CC(=O)N3)CCO2	.	.	.	.	.	8.3µM
CO/N=C(\C(=O)N[C@@H]1C(=O)N2C(C(=O)[O-])=C(C[N+]3(C)CCCC3)CS[C@@H]12)c1csc(N)n1	/	/	.	/	/	.
CCCCn1c(SCCN2CCCCC2)nc2c1c(=O)n(C)c(=O)n2C	.	/	/	/	/	/
COc1cc(S(=O)(=O)N2CCCCC2)ccc1NC(=O)c1ccc(F)cc1	.	.	.	.	.	10µM
CC(C)(C)N1C(=O)c2ccc(C(=O)Nc3nccs3)cc2C1=O	.	57	.	31	.	.
O=C(CN1CCCCCC1)N/N=C/c1cccc(Cl)c1	.	.	.	.	.	.
Cc1conc1NC(c1cccs1)c1ccc2cccnc2c1O (stereo not drawn)	/	.	1.85µM	.	/	6.57µM
N=c1oc2ccc(Br)cc2cc1C(=O)NCc1ccc(F)cc1	.	.	.	23	.	2.6µM
CC(C)OC(=O)c1c(NC(=O)c2cccs2)sc2c1CCCC2	.	.	.	.	?	.
CCCCOc1ccc(C(=O)NCCOc2cccc(OC)c2)cc1	.	.	.	.	.	?
Cc1cccc(C(=O)Nc2cccc(C(=O)N/N=C/c3ccccn3)c2)c1	.	.	?	12.7	.	.
Cc1ccc2cc(-c3noc(C(C)(C)C)n3)c(=O)[nH]c2c1	.	.	?	.	.	.
CCN1CCN(Cc2c(O)ccc3c2O/C(=C\c2ccc(C)cc2)C3=O)CC1	.	.	5.2µM	.	.	2.3µM
Cc1ccc(NC(=O)C2CCCN(c3nccc(C)n3)C2)c(C)c1 (stereo not drawn)	.	.	.	.	.	.
CCOc1cccc(C(=O)Nc2ccc3ccccc3c2)c1	.	.	.	21	.	.
CC(=O)NC12CC3CC(C1)CC(C(=O)Nc1nccs1)(C3)C2	.	.	?	.	.	6.6µM
Cc1cc(NS(=O)(=O)c2ccc(NC(=O)/C=C/c3ccco3)cc2)nc(C)n1	.	.	.	.	.	?
Cc1cccc(NC(=O)c2ccc(S(=O)(=O)NCc3cccnc3)cc2)c1	.	.	.	.	?	?
COC(=O)Cc1ccc(OC2(C)CCN(Cc3ccccc3OC(F)F)C2)cc1 (stereo not drawn)	.	/	/	/	/	/
O=C(NC(=S)NNC(=O)c1ccc(Cl)cc1Cl)c1cccnc1	.	.	.	.	.	?
NNC(=O)C=C1CCN(c2ncc(C(F)(F)F)cc2Cl)CC1	.	.	.	18	.	.
C/C(=N\NC(=O)c1ccc(N(C)C)cc1)c1ccc(C)cc1C	.	24	.	.	.	.
SMILES	AMA1 RON2 block	Shiga toxin inh	Pf growth 48h	CHX counter	HCV inhibitor	Pf growth 96h
CCCC(C)C(=O)Nc1nc(C)c(-c2csc(Nc3cc(OC)ccc3OC)n2)s1 (stereo not drawn)	.	.	6.6µM	.	?	9.3µM
CCn1c(C(=O)NC(C)c2ccc3c(c2)OCCO3)cc2sccc21 (stereo not drawn)	?	.	/	.	.	.
Cc1cc(NC(=O)Nc2cc(C)nn2-c2ccccc2)n(-c2ccccc2)n1	.	.	/	.	?	.
CCC(CC)c1nnc(NC(=O)c2cc(-c3ccccc3)nc3ccccc23)s1	.	.	.	.	.	?
O=C(COC(=O)c1ccccc1Br)Nc1ccccc1F	.	57	.	55	.	.
O=C(O)c1sccc1Oc1ccc(NS(=O)(=O)c2ccccc2)cc1	.	.	.[0.00184 µM]	.	.	.
CC(C)c1ccc(NC(=S)N2CCCC2)cc1	.	156.2	.	60.7	.	.
CCCCC1Cc2[nH]c(=S)[nH]c(=O)c2C(c2ccc(Cl)cc2)O1 (stereo not drawn)	.	/	/	/	/	/
O=C(NCc1nnc2c(C(F)(F)F)cc(Cl)cn12)c1cccs1	.	.	.	.	.	.
